# Test results as given in ChEMBL document CHEMBL2218924, “A broad activity screen in support of a chemogenomic map for kinase signalling research and drug discovery” (Biochem J, 2013).
# Columns and labels:
# [1] = biological target: ALK tyrosine kinase receptor (Homo sapiens) (UniProt Q9UM73); conditions: at 10 µM
# [2] = biological target: T1, Activin receptor type-1B (Homo sapiens) (UniProt P36896); conditions: at 1 µM
# T1 sequence (whole entry): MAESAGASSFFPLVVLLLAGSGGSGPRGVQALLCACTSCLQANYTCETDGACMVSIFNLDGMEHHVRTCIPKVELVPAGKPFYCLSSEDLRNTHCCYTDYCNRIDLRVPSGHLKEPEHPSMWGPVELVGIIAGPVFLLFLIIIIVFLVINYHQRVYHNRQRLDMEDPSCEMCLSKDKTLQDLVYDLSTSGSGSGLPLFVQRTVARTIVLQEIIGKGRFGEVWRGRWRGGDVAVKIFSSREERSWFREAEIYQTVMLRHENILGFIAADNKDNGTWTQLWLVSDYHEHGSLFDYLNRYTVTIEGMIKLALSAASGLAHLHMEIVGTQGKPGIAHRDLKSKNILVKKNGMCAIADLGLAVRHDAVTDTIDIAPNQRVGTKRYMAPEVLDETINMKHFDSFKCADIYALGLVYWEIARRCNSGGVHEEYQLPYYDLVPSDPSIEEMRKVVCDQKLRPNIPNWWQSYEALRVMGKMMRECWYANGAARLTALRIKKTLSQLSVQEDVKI
# [3] = biological target: T1, Activin receptor type-1B (Homo sapiens); conditions: at 10 µM
# [4] = biological target: T2, AMP-activated protein kinase (AMPK) alpha-1/beta-1/gamma-1 (Homo sapiens) (UniProt P54619+Q9Y478+Q13131); conditions: at 1 µM
# [5] = biological target: T2, AMP-activated protein kinase (AMPK) alpha-1/beta-1/gamma-1 (Homo sapiens); conditions: at 10 µM
# [6] = biological target: T3, AMP-activated protein kinase, AMPK (Homo sapiens) (UniProt P54646+O43741+P54619+Q9UGJ0+Q9Y478+Q13131+Q9UGI9); conditions: at 1 µM
# [7] = biological target: T3, AMP-activated protein kinase, AMPK (Homo sapiens); conditions: at 10 µM
# [8] = biological target: T4, NUAK family SNF1-like kinase 1 (Homo sapiens) (UniProt O60285); conditions: at 1 µM
# T4 sequence (whole entry): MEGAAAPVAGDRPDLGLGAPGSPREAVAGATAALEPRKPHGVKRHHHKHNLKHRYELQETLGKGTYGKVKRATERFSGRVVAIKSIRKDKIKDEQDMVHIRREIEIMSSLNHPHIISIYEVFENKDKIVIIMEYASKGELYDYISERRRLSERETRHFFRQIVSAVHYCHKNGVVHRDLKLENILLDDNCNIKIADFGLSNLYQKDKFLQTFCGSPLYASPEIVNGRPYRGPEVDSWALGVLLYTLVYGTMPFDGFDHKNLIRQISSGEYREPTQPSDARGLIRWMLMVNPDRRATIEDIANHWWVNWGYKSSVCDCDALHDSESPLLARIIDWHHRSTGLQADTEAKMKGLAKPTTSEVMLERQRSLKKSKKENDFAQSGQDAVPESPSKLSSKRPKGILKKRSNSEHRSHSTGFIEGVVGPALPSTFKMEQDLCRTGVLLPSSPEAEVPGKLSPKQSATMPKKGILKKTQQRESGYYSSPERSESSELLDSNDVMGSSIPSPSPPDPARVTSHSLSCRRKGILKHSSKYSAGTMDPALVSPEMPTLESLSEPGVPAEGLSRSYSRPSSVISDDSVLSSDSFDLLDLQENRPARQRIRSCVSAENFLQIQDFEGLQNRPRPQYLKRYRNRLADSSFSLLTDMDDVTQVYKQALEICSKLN
# [9] = biological target: T4, NUAK family SNF1-like kinase 1 (Homo sapiens); conditions: at 10 µM
# [10] = biological target: T5, Mitogen-activated protein kinase kinase kinase 5 (Homo sapiens) (UniProt Q99683); conditions: at 1 µM
# T5 sequence (whole entry): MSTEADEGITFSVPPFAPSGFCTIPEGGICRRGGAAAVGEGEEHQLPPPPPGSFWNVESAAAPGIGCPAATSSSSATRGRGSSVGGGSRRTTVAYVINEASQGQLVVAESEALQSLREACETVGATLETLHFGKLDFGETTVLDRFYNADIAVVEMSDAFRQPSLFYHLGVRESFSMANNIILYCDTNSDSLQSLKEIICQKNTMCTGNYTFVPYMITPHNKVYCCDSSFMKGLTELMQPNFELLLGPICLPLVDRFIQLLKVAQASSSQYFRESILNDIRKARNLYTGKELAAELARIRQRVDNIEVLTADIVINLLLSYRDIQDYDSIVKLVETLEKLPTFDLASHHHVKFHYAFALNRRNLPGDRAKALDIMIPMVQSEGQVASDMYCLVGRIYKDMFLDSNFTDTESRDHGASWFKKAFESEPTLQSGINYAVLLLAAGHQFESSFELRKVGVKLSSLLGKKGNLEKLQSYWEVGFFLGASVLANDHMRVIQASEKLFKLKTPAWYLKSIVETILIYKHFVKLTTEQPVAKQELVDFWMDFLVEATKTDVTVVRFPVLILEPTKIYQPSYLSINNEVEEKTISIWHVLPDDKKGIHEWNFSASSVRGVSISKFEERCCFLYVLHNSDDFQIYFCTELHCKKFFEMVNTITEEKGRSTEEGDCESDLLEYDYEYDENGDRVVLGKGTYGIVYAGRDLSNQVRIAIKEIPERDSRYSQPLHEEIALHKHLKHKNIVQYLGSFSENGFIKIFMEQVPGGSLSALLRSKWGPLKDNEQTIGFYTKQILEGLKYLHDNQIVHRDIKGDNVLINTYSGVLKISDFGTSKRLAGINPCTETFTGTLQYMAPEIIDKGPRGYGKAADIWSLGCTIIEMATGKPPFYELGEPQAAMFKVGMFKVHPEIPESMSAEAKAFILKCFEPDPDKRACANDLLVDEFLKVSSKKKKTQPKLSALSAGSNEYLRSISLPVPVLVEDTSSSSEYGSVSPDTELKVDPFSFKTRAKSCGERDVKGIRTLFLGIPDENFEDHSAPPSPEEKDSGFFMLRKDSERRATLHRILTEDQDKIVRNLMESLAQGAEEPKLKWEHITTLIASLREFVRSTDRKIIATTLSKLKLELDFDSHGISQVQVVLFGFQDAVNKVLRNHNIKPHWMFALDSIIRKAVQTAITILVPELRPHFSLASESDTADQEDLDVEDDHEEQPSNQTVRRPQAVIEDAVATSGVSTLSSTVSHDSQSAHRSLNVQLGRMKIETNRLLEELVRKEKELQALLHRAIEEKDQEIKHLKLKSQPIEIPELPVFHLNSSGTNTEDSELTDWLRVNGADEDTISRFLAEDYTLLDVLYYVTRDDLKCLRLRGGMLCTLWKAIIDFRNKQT
# T2 sequence (P54619 whole entry): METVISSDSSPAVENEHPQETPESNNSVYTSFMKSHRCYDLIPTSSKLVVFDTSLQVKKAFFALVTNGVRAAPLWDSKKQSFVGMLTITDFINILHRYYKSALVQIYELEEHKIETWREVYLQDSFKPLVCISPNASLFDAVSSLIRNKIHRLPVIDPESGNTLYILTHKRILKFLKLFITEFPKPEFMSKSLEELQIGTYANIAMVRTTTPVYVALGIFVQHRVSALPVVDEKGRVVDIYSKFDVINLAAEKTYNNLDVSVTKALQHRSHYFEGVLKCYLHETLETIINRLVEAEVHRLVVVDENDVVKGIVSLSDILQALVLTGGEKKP
# T2 sequence (Q13131 whole entry partner): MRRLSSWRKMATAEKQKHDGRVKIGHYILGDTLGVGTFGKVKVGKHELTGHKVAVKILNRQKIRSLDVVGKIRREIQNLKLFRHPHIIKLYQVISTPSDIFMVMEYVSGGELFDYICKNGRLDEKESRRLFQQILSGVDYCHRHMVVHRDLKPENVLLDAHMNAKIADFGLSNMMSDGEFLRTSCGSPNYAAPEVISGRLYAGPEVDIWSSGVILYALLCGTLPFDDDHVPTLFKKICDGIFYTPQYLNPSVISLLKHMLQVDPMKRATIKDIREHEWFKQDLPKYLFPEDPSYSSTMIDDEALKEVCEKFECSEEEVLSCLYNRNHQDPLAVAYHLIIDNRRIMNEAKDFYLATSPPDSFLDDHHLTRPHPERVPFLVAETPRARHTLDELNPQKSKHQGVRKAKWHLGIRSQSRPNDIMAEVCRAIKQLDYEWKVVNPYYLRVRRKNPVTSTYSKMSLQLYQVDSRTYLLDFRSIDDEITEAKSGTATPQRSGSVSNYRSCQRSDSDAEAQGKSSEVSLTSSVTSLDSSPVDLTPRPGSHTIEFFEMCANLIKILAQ
# T2 sequence (Q9Y478 2-270 partner limits assumed): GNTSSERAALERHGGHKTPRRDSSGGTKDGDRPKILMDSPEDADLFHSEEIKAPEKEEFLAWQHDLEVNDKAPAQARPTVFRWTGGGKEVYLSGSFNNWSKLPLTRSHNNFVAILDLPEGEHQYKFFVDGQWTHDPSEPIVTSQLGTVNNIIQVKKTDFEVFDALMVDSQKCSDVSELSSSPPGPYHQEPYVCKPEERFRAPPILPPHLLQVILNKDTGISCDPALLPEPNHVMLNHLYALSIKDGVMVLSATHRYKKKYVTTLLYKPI
# ALK tyrosine kinase receptor (Homo sapiens), sequence (Q9UM73 19-1620 limits assumed): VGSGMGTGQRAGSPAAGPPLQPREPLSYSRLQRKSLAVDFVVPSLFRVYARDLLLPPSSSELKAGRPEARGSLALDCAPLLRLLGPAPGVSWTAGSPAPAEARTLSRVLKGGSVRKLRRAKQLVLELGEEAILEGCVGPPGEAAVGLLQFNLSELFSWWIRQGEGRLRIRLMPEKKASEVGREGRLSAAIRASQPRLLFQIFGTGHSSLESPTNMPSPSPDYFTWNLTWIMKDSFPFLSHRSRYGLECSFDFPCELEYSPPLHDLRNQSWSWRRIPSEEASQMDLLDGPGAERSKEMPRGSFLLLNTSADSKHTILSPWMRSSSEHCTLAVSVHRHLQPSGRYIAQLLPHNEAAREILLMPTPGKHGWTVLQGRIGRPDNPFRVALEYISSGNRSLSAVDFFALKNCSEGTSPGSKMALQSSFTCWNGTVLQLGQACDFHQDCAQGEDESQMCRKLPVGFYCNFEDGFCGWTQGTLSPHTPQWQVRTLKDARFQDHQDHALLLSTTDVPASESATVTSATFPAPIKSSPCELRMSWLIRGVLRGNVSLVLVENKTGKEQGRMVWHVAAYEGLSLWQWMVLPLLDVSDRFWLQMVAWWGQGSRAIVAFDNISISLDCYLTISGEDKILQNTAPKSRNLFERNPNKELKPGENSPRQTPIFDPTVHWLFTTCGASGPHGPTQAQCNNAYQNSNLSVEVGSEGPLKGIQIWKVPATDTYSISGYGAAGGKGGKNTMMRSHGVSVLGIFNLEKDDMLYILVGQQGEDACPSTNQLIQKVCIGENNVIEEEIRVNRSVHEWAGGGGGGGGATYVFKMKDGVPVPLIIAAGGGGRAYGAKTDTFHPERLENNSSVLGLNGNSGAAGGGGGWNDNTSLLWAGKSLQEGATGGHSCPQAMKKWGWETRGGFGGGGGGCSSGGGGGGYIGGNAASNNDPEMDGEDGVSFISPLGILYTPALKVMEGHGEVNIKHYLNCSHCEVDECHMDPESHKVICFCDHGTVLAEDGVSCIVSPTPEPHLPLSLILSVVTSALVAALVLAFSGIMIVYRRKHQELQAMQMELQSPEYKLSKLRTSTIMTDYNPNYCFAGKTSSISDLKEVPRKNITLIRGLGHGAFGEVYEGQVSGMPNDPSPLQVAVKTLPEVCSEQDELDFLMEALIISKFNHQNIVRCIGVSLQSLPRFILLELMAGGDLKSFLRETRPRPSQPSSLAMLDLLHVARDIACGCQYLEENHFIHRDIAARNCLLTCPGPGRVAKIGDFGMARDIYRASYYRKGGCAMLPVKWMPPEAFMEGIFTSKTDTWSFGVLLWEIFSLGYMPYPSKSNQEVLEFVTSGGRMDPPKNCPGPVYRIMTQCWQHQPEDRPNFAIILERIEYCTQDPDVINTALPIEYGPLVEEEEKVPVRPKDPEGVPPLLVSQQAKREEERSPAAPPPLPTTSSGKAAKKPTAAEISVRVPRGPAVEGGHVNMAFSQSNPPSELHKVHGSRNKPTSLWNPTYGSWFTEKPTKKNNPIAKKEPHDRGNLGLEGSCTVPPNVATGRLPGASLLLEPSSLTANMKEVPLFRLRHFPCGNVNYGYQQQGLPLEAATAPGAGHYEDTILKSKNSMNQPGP
Compound,residual activity [1] [%],residual activity [2] [%],residual activity [3] [%],residual activity [4] [%],residual activity [5] [%],residual activity [6] [%],residual activity [7] [%],residual activity [8] [%],residual activity [9] [%],residual activity [10] [%]
O=Nc1c(-c2c(O)[nH]c3ccccc23)[nH]c2ccccc12,18,104,72,2,0,1,3,4,7,52
Oc1c2ccccc2c2c3c(cccc13)N=N2,29,86,84,64,24,69,28,28,17,36
CC#CC(=O)Nc1cc2c(Nc3ccc(F)c(Cl)c3)ncnc2cn1,81,137,99,99,84,79,74,95,86,104
CN(C)c1ccc(/C=C2\C(=O)Nc3ccccc32)cc1,27,127,105,92,50,97,56,93,80,92
N#CC(C#N)=C(N)/C(C#N)=C/c1ccc(O)cc1,–,–,–,92,79,100,–,–,96,81
NC(=O)c1ccc2[nH]c(-c3ccc(Oc4ccc(Cl)cc4)cc3)nc2c1,87,111,97,72,32,71,40,98,85,80
Cc1cc2ncc(-c3ccccc3)nc2cc1C,60,–,–,105,74,–,–,92,94,78
CC(=O)c1ccc(N2CCOCC2)cc1O,93,129,106,102,90,–,–,97,92,92
O=C1NC(=O)/C(=C/c2ccc3c(c2)OC(F)(F)O3)S1,77,127,102,81,66,96,70,91,87,85
O=C1c2ccccc2-[n+]2ccc3c([nH]c4ccccc43)c21,83,110,114,95,94,101,93,97,83,89
COc1cc2ncnc(Nc3ccc(NC(=O)c4ccccc4)cc3)c2cc1OC,57,–,105,–,90,–,88,–,86,103
Cn1cnc2cc3c(Nc4cccc(Br)c4)ncnc3cc21,59,123,82,90,69,102,65,99,80,113
N#Cc1cnc2cnc(NCc3cccnc3)cc2c1Nc1ccc(F)c(Cl)c1,75,–,92,-2,-1,-5,-1,–,-1,85
COc1cc2ncc(-c3ccccc3)nc2cc1OC,–,–,–,86,82,–,75,–,77,83
Oc1ccc(Nc2nc(-c3ccc(Cl)cc3)cs2)cc1,62,104,110,105,90,119,100,107,84,96
CC(=O)O/N=C1\C(=C2\C(=O)Nc3cc(Br)ccc32)Nc2ccccc21,40,100,119,60,9,46,11,56,19,92
Cc1cc(Nc2nc(-c3ccccc3)nc3ccccc23)n[nH]1,15,96,76,15,3,5,3,3,-1,94
CO[C@H]1C[C@@H]2CC[C@@H](C)[C@@](O)(O2)C(=O)C(=O)N2CCCC[C@H]2C(=O)O[C@H]([C@H](C)C[C@@H]2CC[C@@H](O)[C@H](OC)C2)CC(=O)[C@H](C)/C=C(\C)[C@@H](O)[C@@H](OC)C(=O)[C@H](C)C[C@H](C)/C=C/C=C/C=C/1C,32,115,110,79,–,93,107,99,96,85
Oc1n[nH]c2nnc(-c3c(-c4ccccc4)nn4ccccc34)cc12,89,–,115,86,82,97,90,100,45,111

Compound,residual activity [1] [%],residual activity [2] [%],residual activity [3] [%],residual activity [4] [%],residual activity [5] [%],residual activity [6] [%],residual activity [7] [%],residual activity [8] [%],residual activity [9] [%],residual activity [10] [%]
COc1ccc(S(=O)(=O)N(CCO)c2ccccc2CN(C)C/C=C/c2ccc(Cl)cc2)cc1,59,96,102,104,76,99,74,100,75,94
COc1cccc(-c2cc(=O)c3ccccc3o2)c1N,83,111,108,101,96,98,94,109,93,119
O=C1Nc2ccccc2/C1=C1/Nc2ccccc2/C1=N\OCCC(O)CO (configuration not stated),2,–,–,4,4,3,4,2,5,68
O=[N+]([O-])c1ccc(-c2nc(-c3ccc(F)cc3)c(-c3ccncc3)[nH]2)cc1,65,38,35,97,94,91,91,103,89,96
Cc1nc(-c2ccccc2)c(-c2ccncc2)o1,99,119,88,105,108,114,114,99,88,100
CC(C)n1cnc2c(NCc3ccccc3)nc(NCCCO)nc21,64,106,111,88,87,99,90,99,83,113
O=C1Nc2ccc(Br)cc2/C1=C\c1cc2c([nH]1)CCCC2,112,112,101,76,60,–,–,70,74,–
COc1ccc(C(=O)Nc2sc3c(c2C(N)=O)CCCC3)cc1OC,72,–,83,90,78,93,75,87,75,114
Cc1cncc2cccc(S(=O)(=O)N3CCCN(C(=O)CN)C[C@H]3C)c12,–,137,86,98,66,97,45,95,71,98
CNc1cc2c(Nc3cccc(Br)c3)ncnc2cn1,72,121,116,100,80,91,86,100,80,103
COc1ccc(OC)c2c(=S)c3ccccc3[nH]c12,76,90,117,90,81,–,87,103,84,96
Oc1ccc(-c2nc(-c3ccc(F)cc3)c(-c3ccncc3)[nH]2)cc1,82,57,8,102,86,109,86,122,93,92
CN(C)CCCn1cc(C2=C(c3c[nH]c4ccccc34)C(=O)NC2=O)c2ccccc21,–,119,76,44,10,26,4,35,11,–
c1ccc2c(-c3ccncc3)c[nH]c2c1,105,–,110,93,82,–,85,97,84,93
CCN(CC)C(=O)c1ccc(Nc2nc(OCC3CCCCC3)c3nc[nH]c3n2)cc1,6,–,–,35,6,22,5,2,4,80
Nc1cccc(-c2cc3c(Oc4cccc(O)c4)ncnc3[nH]2)c1,8,72,36,53,13,54,15,31,7,96
COc1ccc(CNc2nc(N(CCO)CCO)nc3c2ncn3C(C)C)cc1,61,97,118,97,80,86,88,107,77,95
O=C1NC(=O)c2c1c1c3ccccc3[nH]c1c1[nH]c3cc(Br)ccc3c21,69,106,99,84,87,82,69,52,45,102
